# Results reported in publication PMC4336329 (PLoS ONE, 2015).
# The campaign covered roughly 310,000 compounds. About 14,000 (4.5%) showed an effect of 50% or more. The effect is printed as a negative number. This excerpt belongs to a sample that is enriched for strong results.
# Target: human ether-à-go-go-related gene (hERG) potassium channel (human, UniProt Q12809)
# Experiment: primary screen, population patch clamp on CHO cells stably expressing hERG; higher = less effect of the substance
# 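Note: peak tail current of the secondary pulse compared with the same well before compound.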
# Sequence of human ether-à-go-go-related gene (hERG) potassium channel (Q12809 whole entry, looked up): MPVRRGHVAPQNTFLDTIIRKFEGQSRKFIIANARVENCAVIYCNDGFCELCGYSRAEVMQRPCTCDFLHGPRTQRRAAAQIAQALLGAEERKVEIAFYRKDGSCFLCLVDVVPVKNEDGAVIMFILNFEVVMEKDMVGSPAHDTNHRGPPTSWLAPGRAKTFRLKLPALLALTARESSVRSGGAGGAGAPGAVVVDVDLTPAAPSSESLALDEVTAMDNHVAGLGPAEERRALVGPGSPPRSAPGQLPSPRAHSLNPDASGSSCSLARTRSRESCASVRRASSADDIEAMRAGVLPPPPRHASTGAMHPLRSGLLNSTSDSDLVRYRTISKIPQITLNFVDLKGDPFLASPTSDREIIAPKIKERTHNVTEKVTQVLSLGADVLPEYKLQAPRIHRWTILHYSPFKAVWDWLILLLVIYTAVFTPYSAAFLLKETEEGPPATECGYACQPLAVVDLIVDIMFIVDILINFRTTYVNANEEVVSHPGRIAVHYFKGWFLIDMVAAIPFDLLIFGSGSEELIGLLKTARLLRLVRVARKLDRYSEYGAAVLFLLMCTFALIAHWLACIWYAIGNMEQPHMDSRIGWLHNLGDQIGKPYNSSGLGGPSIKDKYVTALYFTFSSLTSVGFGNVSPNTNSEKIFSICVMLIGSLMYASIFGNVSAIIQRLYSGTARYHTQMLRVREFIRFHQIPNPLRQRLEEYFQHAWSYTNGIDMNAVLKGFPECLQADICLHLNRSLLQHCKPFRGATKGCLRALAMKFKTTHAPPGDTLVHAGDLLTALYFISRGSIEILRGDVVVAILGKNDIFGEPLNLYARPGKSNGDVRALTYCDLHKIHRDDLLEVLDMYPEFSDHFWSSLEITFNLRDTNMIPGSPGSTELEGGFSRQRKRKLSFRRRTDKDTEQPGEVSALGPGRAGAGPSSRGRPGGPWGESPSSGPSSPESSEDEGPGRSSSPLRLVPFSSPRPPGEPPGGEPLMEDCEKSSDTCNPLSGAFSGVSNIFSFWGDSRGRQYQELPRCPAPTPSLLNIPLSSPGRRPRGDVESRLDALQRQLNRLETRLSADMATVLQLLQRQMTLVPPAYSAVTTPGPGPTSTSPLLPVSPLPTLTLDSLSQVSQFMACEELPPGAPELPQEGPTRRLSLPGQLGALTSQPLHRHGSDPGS
row,SMILES,"hERG current change (%, negative = inhibition) at 10uM [%]"
1,Cc1cccc(-c2sc(Nc3ccccc3)n[n+]2-c2ccc(F)cc2)c1.[Cl-],21.7
2,CCOC(=O)CCNC(=O)N1CCCC(CCC(=O)N(C)CCc2ccccn2)C1 (stereo not drawn),-52.3
3,c1cc2c3c(cccc3c1)C(N1CCCCC1)=N2,-66.2
4,CN(Cc1ccc(F)cc1)Cc1nc(-c2cnccn2)no1,13.7
5,CSc1cccc(NS(=O)(=O)c2ccc(-c3coc(C)n3)cc2)c1,22.6
6,CCN1CCCC1CNC(=O)c1cc2c(=O)n(C)c3ccccc3c2n1C (stereo not drawn),-18.5
7,COCCNC(=O)C(c1ccc(C)o1)N(C(=O)c1snc(C(N)=O)c1N)c1cc(C)cc(C)c1 (stereo not drawn),-28.5
8,NS(=O)(=O)c1ccc(CCNC(=O)c2cc(-c3ccco3)nc3ccccc23)cc1,-58.3
9,CCOC(=O)C1(CCOc2ccccc2)CCN(Cc2ccccc2OC)CC1,-71.4
10,Cl.O=C(CCN1CCCCCC1)Nc1ccccc1F,-4.4
11,CC(=O)Oc1c(C(=O)c2nnc(C)o2)c(=O)n(Cc2ccccc2)c2ccccc12,1.56
12,O=C(Nc1ccc(S(=O)(=O)N2CCCCCC2)cc1)c1ccco1,-72.5
13,CC(C)(C)OC(=O)N1CCC(CC2CC(c3ccc(Cl)cc3)=NO2)(C(=O)NCC2CCCCC2)CC1 (stereo not drawn),-19.5
14,Cc1ccc([N+](=O)[O-])c(OCC(O)CNC(C)(C)C)c1.Cl (stereo not drawn),3.01
15,CCN(CC)CCNC(=O)c1ccc(NC(=O)c2cc(-c3ccco3)nc3ccccc23)cc1,-30.2
16,CC1(C)CC(=O)CC2(C1)NCC(c1ccccc1Cl)c1c2[nH]c2ccccc12.Cl (stereo not drawn),-51.4
17,COc1ccc(/C=C/C(=O)N(Cc2ccccc2)c2ccccn2)cc1OC,-76.6
18,CCN(CC)c1ccc(NC(=O)CSc2nnc(N)s2)cc1C,2.78
19,CCOCCCNC(=S)N1C2CCC1CC(NC(=O)Nc1ccc(C(=O)OCC)cc1)C2 (stereo not drawn),13.7
20,CCC(C)NC(=O)C1CCC(CNS(=O)(=O)c2ccc3c(c2)N(C(C)=O)CCO3)CC1 (stereo not drawn),6.84
21,N#CC1(NC(=O)CSc2nnc(-c3ccccc3F)o2)CCCCC1,-13.1
22,CC(=O)NC(Cc1ccc(F)cc1)C(=O)O (stereo not drawn),-24.1

row,SMILES,"hERG current change (%, negative = inhibition) at 10uM [%]"
1,NC(=O)C1CCCN(CC(=O)Nc2ccccc2C(=O)NC2CC2)C1 (stereo not drawn),-10.7
2,O=C1NC(=O)C(=Cc2csc3ccccc23)C(=O)N1,7.68
3,CC(Oc1ccc(Br)cc1)C(=O)N1CCC(C(N)=O)CC1 (stereo not drawn),-78.1
4,O=C(Nc1ccccn1)C1(c2cccs2)CCOCC1,8.48
5,COc1cccc(CNC(=O)C2CCCN(c3cnccn3)C2)c1 (stereo not drawn),-14.4
6,CCC(C)[C@H]1COCCS(=O)(=O)N1Cc1ccccc1F (stereo partly drawn),-18.5
7,CCOc1cc(/C=C/c2cccc[n+]2C)ccc1O.[I-],24.7
8,CCOc1ccc(N2CC(C(=O)Nc3c(C)n(C)n(-c4ccccc4)c3=O)CC2=O)cc1 (stereo not drawn),22.6
9,Cc1ccc(NS(=O)(=O)c2cc([N+](=O)[O-])ccc2NNC(=S)Nc2cccc(Cl)c2)c(C)c1,26
10,CC(C(=O)Nc1cccc(S(=O)(=O)N2CCOCC2)c1)N1CCN(c2ccc(F)cc2)CC1 (stereo not drawn),-40.3
11,O=[N+]([O-])c1ccc(CN2CCCCCC2)cc1,-32.8
12,Fc1ccc(NC(=S)N2CCCC2)cc1,-1.37
13,CCc1cc(=O)oc2c3c(cc(OCC(=O)NCc4ccncc4)c12)OC(C)(C)CC3,-34.4
14,COc1cccc(-c2cc(C(F)(F)F)nc(-n3ccc([N+](=O)[O-])n3)n2)c1,-6.33
15,N#CCCN1CCN(C(=S)c2ccc(-c3ccc(Cl)cc3)o2)CC1,-55.8
16,Cc1c(O)ccc2c(O)c(NC(=O)c3ccc4c(c3)CCC(C)(C)O4)c(=O)oc12,6.09
17,O=C(Nc1ccc(Cl)cn1)c1ccc(-c2ccc(Cl)c(Cl)c2)o1,10.1
18,Cc1ccc(NC(=O)COc2coc(CN3CCN(Cc4ccccc4)CC3)cc2=O)cc1,-73.3
19,COc1ccc(C(=O)C2CCN(CC(=O)Nc3ccc(OC)cc3OC)CC2)cc1,-18.1
20,Cc1ccc(-n2nc(C)c(NS(=O)(=O)c3ccccc3)c2C)cc1C,-16.9
21,Cc1noc(NS(=O)(=O)c2ccc(NC(=O)C34CCC(CC3)C4)cc2)c1C,-9.55
22,COc1cccc(NC(=O)CCCN2C(=O)C3CC=CCC3C2=O)c1 (stereo not drawn),-2.79

row,SMILES,"hERG current change (%, negative = inhibition) at 10uM [%]"
1,COc1cc(OC)c(OC)cc1CN1CCN(c2ccccc2OC)CC1,-31.1
2,NS(=O)(=O)c1ccc(CCNC(=O)c2ccccc2OCc2ccc(F)cc2)cc1,4.16
3,CS(=O)(=O)c1ccc(N2CCN(C3CC(=O)NC3=O)CC2)cc1 (stereo not drawn),13.1
4,O=C(C1=C[C@H](C2CCCCC2)C[C@H](OCc2ccc(CO)cc2)O1)N1CCN(Cc2ccccc2)CC1,-67.6
5,CC(C)C(=O)N1CCN(c2ccc(NC(=O)c3ccc4c(c3)OCCO4)cc2Cl)CC1,-15
6,COc1ccc(NC(=O)NCCCCc2ccccc2)cc1,1.06
7,CN1CCN(CCNC(=O)Cn2c(=O)c3cccn3c3ccc(F)cc32)CC1,14.1
8,CCn1c(COc2ccc(=O)n(-c3ccccc3)n2)nnc1SC,2.39
9,COc1ccc(NC(C)=O)cc1S(=O)(=O)NC(C)c1ccc(-n2ccnc2)cc1 (stereo not drawn),-3.74
10,CCN(CC(=O)NCc1ccc(F)cc1)CC(=O)Nc1cc(S(=O)(=O)N(C)C)ccc1C,-75.6
11,CCOC(=O)c1sc(NC(=O)CN2CCN(c3ccccc3)CC2)nc1C,-5.78
12,O=C(COC(=O)c1ccc(F)cc1F)NC1CC1,23
13,O=C(c1nc2ccccn2c1CNCCCn1ncc2ccccc21)N1CCCC1,-37.7
14,N#Cc1ccc(NCCc2ccccn2)c([N+](=O)[O-])c1,-74
15,Cc1ccc(S(=O)(=O)N(C)c2ccc(OC(=O)CN3C(=O)NC4(CCCC4)C3=O)cc2)cc1,-14.4
16,COc1ccccc1NC(=O)COC(=O)[C@@H]1CCCN1C(=O)c1cccs1,-40.6
17,Cc1ccc(C)c(N2CCN(C(=O)Nc3ccc4c(c3)N(C)C(=O)CS4)CC2)c1,-21.8
18,COc1ccccc1N1CC(C(=O)NCCN2C(=O)S/C(=C\c3cccnc3)C2=O)CC1=O (stereo not drawn),1.78
19,CC(C)c1nnc(NC(=O)CCC(=O)NC2CCCCC2)s1,1.73
20,Cc1ccc(NC(=O)CS(=O)(=O)c2c[nH]c3ccccc23)c(C)c1,11.9
21,Cc1cc(N(CN2CCCC2=O)C(=O)c2ccc(OC(C)C)cc2)no1,-2.94
22,O=C(Nc1cc(S(=O)(=O)N2CCOCC2)ccc1N1CCOCC1)C1CCCO1 (stereo not drawn),-3.99

row,SMILES,"hERG current change (%, negative = inhibition) at 10uM [%]"
1,Cc1ccc(S(=O)(=O)Nc2cccc(C(=O)NC3CCN(Cc4ccccc4)CC3)c2)cc1F,-80.6
2,CCCCCCCn1c(=N)n(CC(O)c2ccco2)c2ccccc21.Cl (stereo not drawn),-86.9
3,CC(C)(C)c1cc(CCC(=O)Nc2ccncc2)cc(C(C)(C)C)c1O,-16.6
4,CN1CCC(Oc2ccccc2Sc2ccccc2)CC1.O=C(O)C(=O)O,-64.5
5,CCCc1ccc2oc(C(=O)N3CCC(O)CC3)c(C)c2c1,-12.2
6,O=C(NCCCc1ccncc1)C1CCC(=O)N(Cc2cccc(F)c2)C1 (stereo not drawn),-14.5
7,COc1ccc(C(C(=O)NC(C)(C)C)N(C(=O)CNC(=O)c2cccs2)c2ccc(NC(C)=O)cc2)cc1OC (stereo not drawn),10.4
8,CCOC(=O)c1ccc(NC(=O)CCc2nnc3ccc(N4CCCC4)nn23)cc1,5.84
9,COc1ccc(N(CC(=O)NCc2cccnc2)S(=O)(=O)c2ccc(C)c([N+](=O)[O-])c2)cc1,-36.6
10,O=C(NCCCN1CCOCC1)c1ccc2nc(Cc3cccc(Cl)c3)oc2c1,-7.7
11,COc1ccc(NC(=O)CSc2nnc(-c3ccccc3)n2Cc2ccco2)c(OC)c1,-26.4
12,Cc1nc(N2CCN(c3ccccn3)CC2)c2c(C)c(C(=O)Nc3ccc(F)cc3F)sc2n1,-57.9
13,c1ccc(CNc2ncnc3c2cnn3Cc2ccccc2)cc1,-22
14,Cc1c(NC(=O)CN2CCC(C(N)=O)CC2)cccc1[N+](=O)[O-],26.4
15,COc1ccc(C2=Nc3cccc4cccc(c34)N2)cc1,9.66
16,COc1ccc(-n2cc(-c3ccc(Br)cc3)[nH]c2=S)cc1,18
17,O=C(CSc1nc2ccccc2n1CC(=O)NCc1ccccc1)NCc1ccco1,-20.2
18,CCOC(=O)C(c1ccccc1)N1CCN(c2ccc(OC)cc2)CC1 (stereo not drawn),4.91
19,CCCCCCn1c(N(CC)CC)nc2c1c(=O)[nH]c(=O)n2C,-63.6
20,Nc1c(N(C(=O)Nc2ccc(Cl)c(Cl)c2)C2CCCC2)c(=O)[nH]c(=O)n1Cc1ccccc1,24.7
21,CCN(CC)CCCNc1nc2ccccc2c2nc(-c3ccncc3)nn12,-56.6
